Experiment [1] has as its target Calcium and integrin-binding protein 1 (Homo sapiens) (UniProt Q99828). Kind of experiment: Primary qHTS for Identification of Calcium Integrin Binding Protein 1 (CIB1) Competitor (AID 1508620).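 Note: GST tagged CIB1 binding a fluorescein labelled alphaIIb integrin peptide tracer; top concentration of the series differs between compounds.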 The method, boiled down:
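CIB1-GST (1 uM final) and compound incubated 15 min at room temperature before adding FITC-alphaIIb peptide tracer (100 nM final). Competition for binding read by fluorescence polarization (ex 480, em 540) after another 15 min at room temperature.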
For orientation: Quantitative high-throughput screening tests each substance at several concentrations.

Experiment [2] can be described thus: Primary qHTS for small molecule stabilizers of the endoplasmic reticulum resident proteome: Secreted ER Calcium Modulated Protein (SERCaMP) assay (AID 1508630). The method, boiled down:
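GLuc-SERCaMP-expressing SH-SY5Y cells, pretreated 16 h with compound, are challenged with thapsigargin to empty ER calcium stores; after 4 h, coelenterazine is added directly to the medium and luminescence is imaged.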

The target of experiment [3] is Cytochrome P450 2D6 (Homo sapiens) (UniProt P10635). Kind of experiment: Cytochrome P450 family 2 subfamily D member 6 (CYP2D6) small molecule antagonists: luciferase biochemical (cell-free) qHTS assay (AID 1645840; active = well fitted curve in the direction sought with a large enough effect in the repeat runs; an effect the other way counts as inactive or inconclusive; note: series mostly up to about 57 µM; nearly all actives have a fitted effect of over 55% in size). In outline: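 P450-Glo luminescent screen: recombinant CYP2D6 enzyme–proluciferin substrate mix preincubated with compound 10 min at room temperature, then NADPH regeneration added for 1 h at room temperature. Detection reagent added for 20 min; luciferin light read as relative luminescence units.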

For experiment [4], the target named is Cytochrome P450 2C9 (Homo sapiens) (UniProt P11712). Kind of experiment: Cytochrome P450 family 2 subfamily C member 9 (CYP2C9) small molecule antagonists: luciferase biochemical (cell-free) qHTS assay (AID 1645842; active = well fitted curve in the direction sought with a large enough effect in the repeat runs; an effect the other way counts as inactive or inconclusive; note: series mostly up to about 57 µM; nearly all actives have a fitted effect of over 55% in size). In outline: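 Luminescence, after 20 min with luciferin detection reagent, reflected CYP2C9 turnover during a 1 h NADPH-driven reaction at 37C. Enzyme-substrate mix contained 0.4% bovine serum albumin and was preincubated with compound 10 min at room temperature.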

Experiment [5] addresses N-terminal Xaa-Pro-Lys N-methyltransferase 1 (Homo sapiens) (UniProt Q9BV86). Briefly: Confirmatory qHTS for Inhibitors of N-terminal methyltransferase 1 (NTMT1): MTaseGlo Assay (AID 1645874). Note: potency is the fitted concentration of half-maximal effect; nearly all actives have a fitted effect of over 65% in size. The method, boiled down: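 NTMT1 (125 nM) preincubated 15 min with compound and 100 uM SAM, then 1 uM SPKRIA peptide added for 30 min at room temperature. SAH detected by MTase-Glo luminescence; normalized to no-enzyme and DMSO controls, fitted to 4-parameter Hill.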

A short description of experiment [6]: Primary qHTS for inhibitors of nuclear receptor binding SET domain protein 2 (NSD2) in an isogenic RCH-ACV NSD2 p.E1099K mutant (9B) (AID 1645876). Note: potency is the fitted concentration of half-maximal effect; nearly all actives have a fitted effect of over 70% in size.

The values below come from PubChem BioAssay (NCATS).

Records with an inconclusive call do not appear. Where a call stands in place of a potency, no number is given. Activity calls are given as the source filed them. Unless noted, calls come from the whole dose curve; as a rule, active = well fitted curve in the direction sought with a large enough effect; inconclusive = small, poorly fitted or top-dose-only effect, or another doubt; inactive = no such curve, though single readings can be large; an effect the other way counts as inactive or inconclusive.

Calcium and integrin-binding protein 1 (Homo sapiens), sequence (Q99828 whole entry, looked up): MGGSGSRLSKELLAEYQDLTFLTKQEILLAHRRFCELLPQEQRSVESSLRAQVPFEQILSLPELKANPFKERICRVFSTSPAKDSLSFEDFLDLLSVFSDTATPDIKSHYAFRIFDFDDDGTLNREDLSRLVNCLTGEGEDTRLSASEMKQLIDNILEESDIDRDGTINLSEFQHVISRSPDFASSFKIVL
Cytochrome P450 2D6 (Homo sapiens), sequence (P10635 whole entry, looked up): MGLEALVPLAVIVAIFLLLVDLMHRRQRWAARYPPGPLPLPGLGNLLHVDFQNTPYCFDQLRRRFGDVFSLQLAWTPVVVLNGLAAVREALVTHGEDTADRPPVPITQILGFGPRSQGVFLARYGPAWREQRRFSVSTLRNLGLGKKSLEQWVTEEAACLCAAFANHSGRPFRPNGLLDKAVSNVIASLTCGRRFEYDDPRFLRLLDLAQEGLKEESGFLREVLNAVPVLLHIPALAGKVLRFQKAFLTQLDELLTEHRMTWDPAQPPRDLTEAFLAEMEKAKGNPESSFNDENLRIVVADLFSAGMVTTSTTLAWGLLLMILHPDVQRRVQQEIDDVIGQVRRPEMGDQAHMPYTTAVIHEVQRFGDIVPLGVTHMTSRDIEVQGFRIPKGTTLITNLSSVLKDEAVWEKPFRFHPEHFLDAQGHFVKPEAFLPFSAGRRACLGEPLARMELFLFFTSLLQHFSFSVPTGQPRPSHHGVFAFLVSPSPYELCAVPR
N-terminal Xaa-Pro-Lys N-methyltransferase 1 (Homo sapiens), sequence (Q9BV86 whole entry, looked up): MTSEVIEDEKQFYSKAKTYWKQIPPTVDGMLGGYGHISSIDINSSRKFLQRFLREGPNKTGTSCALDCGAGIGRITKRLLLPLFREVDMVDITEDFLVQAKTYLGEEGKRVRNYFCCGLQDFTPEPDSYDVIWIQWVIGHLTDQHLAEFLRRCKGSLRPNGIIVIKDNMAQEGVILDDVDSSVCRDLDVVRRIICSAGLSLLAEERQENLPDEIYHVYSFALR
Cytochrome P450 2C9 (Homo sapiens), sequence (P11712 whole entry, looked up): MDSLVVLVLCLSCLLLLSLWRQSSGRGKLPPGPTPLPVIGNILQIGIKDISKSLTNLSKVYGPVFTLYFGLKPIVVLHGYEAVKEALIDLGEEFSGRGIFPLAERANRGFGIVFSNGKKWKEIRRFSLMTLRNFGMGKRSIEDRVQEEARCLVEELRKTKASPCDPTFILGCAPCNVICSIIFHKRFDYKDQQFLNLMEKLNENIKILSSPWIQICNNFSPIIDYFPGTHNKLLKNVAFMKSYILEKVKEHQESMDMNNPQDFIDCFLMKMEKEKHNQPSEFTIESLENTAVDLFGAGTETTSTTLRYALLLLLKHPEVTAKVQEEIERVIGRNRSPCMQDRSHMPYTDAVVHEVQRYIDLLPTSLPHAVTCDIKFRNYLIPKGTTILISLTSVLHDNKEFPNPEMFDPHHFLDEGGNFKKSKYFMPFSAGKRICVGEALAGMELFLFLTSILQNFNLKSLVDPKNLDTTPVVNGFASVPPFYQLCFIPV

On to `C=C(C(=O)O)[C@@H]1CC[C@@]2(C)CC[C@H](O)[C@@]2(C(C)=O)C1`, for which the Potency entry in experiment [1] was “inactive”.
On to `CC(=O)O[C@H]1CC[C@H](C)[C@@]2(C)[C@H](OC(C)=O)c3c(C)coc3C(=O)[C@H]12`, for which the Potency result in experiment [1] was “inactive”.
Same read-out and setting: as for `C=C1C(=O)OC2C1C(O)CC1(C)C(O)CCC(C=O)C21` (configuration not stated), the entry is “inactive”; as for `CC(=O)O[C@]1(C(C)=O)CC[C@H]2[C@@H]3C[C@H](C)C4=CC(=O)C=C[C@]4(C)[C@@]3(F)[C@@H](O)C[C@@]21C`, “inactive”; as for `Fc1ccc2nc(CCC#Cc3ccccn3)cn2c1`, “inactive”.
Still for that read-out and setting: the entry for `O=C(O)CCCCCC[C@H]1C(=O)NC(=O)N1CC[C@@H](O)C1CCCCC1` is “inactive”.
On the same count and under the same terms, as for `CC(C)c1cc2c(c(O)c1O)[C@@]13CCCC(C)(C)[C@@H]1[C@H](OC3=O)C2=O`, the entry is “inactive”.
With `N[C@H]1Cc2ccccc2N(O)C1=O`, the Potency result in experiment [1] is “inactive”.
Consider `COc1nc2sc(C(=O)NC3CC3)c(N)c2c(C)c1Cl`, for which the Potency result in experiment [1] is “inactive”.
Still for that read-out and setting: the entry for `COc1c(/C=C/C(C)(C)O)ccc2c1C(=O)OCc1cc(C)cc(O)c1O2` is “inactive”; for `CC(=O)c1cc(C(=O)N[C@@H](C)Cn2ccc(-c3ccc(C#N)c(Cl)c3)n2)[nH]n1` it is “inactive”.
Same read-out and setting: as for `C=C(C)[C@@H]1CC[C@]2(C)CC[C@]3(C)[C@H](CC[C@@H]4[C@@]5(C)CC[C@@H](O)C(C)(C)[C@@H]5CC[C@]43C)[C@@H]12`, the entry is “inactive”.
As for `O=C(O)COCCN1CCN([C@H](c2ccccc2)c2ccc(Cl)cc2)CC1`, the Potency result in experiment [1] is “inactive”.
Consider `C=C1CC[C@H]2[C@@](C)(CCC(O)[C@@]2(C)CO)[C@@H]1CCC1=CCOC1=O` (some centres not stated), for which, in experiment [1], the Potency result is “inactive”.
Still for that read-out and setting: the entry for `OC/C=C/c1ccc(O[C@@H]2O[C@H](CO)[C@@H](O)[C@H](O)[C@H]2O)cc1` is “inactive”.
The same measure, in the same setting: the entry for `CCc1ccc(Cc2ccc3c(c2)[C@]2(OC3)O[C@H](CO)[C@@H](O)[C@H](O)[C@H]2O)cc1` is “inactive”; for `Cn1nnc(-c2ccc(-c3ccc(N4C[C@H](COP(=O)(O)O)OC4=O)cc3F)cn2)n1` it is “inactive”.
Take `C=CC(C)(C)c1[nH]c2cc3c(cc2c1CC1NC(=O)C2=CCCN2C1=O)C=CC(C)(C)O3` (configuration not stated): the Potency entry in experiment [1] was “inactive”.
As for `COc1cc2oc(-c3ccc(O)cc3O)cc2c(OC)c1CC=C(C)C`, the Potency entry in experiment [1] is “inactive”.
Same read-out and setting: the entry for `CC(C)=C/C=C\[C@H](C)[C@H]1CC[C@]2(C)C[C@@H]3C(C)=CC(=O)C3/C(CO)=C\C[C@@H]12` (some centres not stated) is “inactive”.
As for `CC(C)=CCCC1(C)C=Cc2c(c(C)cc3c2[nH]c2ccccc23)O1` (configuration not stated), the outcome in experiment [2] was inactive.
In the case of `CC(=O)O[C@H]1C(=O)[C@@]2(C)[C@H]([C@H](OC(=O)c3ccccc3)[C@]3(O)C[C@H](OC(=O)[C@H](O)[C@@H](NC(=O)c4ccccc4)c4ccccc4)C(C)=C1C3(C)C)[C@]1(OC(C)=O)CO[C@@H]1C[C@@H]2O`, in experiment [2], the outcome was inactive.
Consider `CCCNc1ccc2ncc(-c3ccc4[nH]ncc4c3)n2n1`, for which the Potency entry in experiment [1], in experiment [3] and in experiment [4] was “inactive” each time. The results for the Potency in experiment [5] and in experiment [6] were 8.91 µM (active) and 0.258 µM (active), respectively.
